# According to the supplement of paper PMC3334620:
# In all, about 33,000 sequences were measured (“E-score (-0.5 to 0.5)”: median about -0.0034, highest 2% from about 0.25 on). What follows is part of a selection rich in the highest values, with near analogues and random picks from the rest.
# Biological target: T1, Yap3 (UniProt P38749)
# T1 sequence: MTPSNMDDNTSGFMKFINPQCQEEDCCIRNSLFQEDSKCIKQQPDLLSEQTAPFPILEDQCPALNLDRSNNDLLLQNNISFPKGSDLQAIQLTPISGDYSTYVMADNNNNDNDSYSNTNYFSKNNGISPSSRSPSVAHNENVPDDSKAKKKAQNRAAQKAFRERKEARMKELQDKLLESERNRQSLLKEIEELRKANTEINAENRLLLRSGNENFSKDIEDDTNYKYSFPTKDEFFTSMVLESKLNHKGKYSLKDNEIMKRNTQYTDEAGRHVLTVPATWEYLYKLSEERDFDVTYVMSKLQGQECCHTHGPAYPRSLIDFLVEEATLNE
# Assay: PBM E-score (8-mer binding enrichment) (E-score (-0.5 to 0.5)); higher = stronger / more preferred TF binding
# Details: protein concentration: 100 nM; construct: GST-full length
# Protocol: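 Universal 'all 10-mer' protein binding microarrays (Agilent AMADID 015681) probed with GST-tagged S. cerevisiae TFs (full-length or DBD) made by in vitro transcription/translation (PURExpress), about 100-200 nM. Bound TF was detected with fluorescent anti-GST. Each ungapped 8-mer (which stands for itself and its reverse complement) is scored by the PBM enrichment score (E-score), a modified Wilcoxon-Mann-Whitney statistic from -0.5 to +0.5, computed with the Universal PBM Analysis Suite. Scale: above 0.35 generally sequence-specific binding.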
row,Sequence,PBM E-score
1,GAATGTAA,0.221
2,AACGATAC,0.0446
3,CAATATTA,0.226
4,AATTATGC,0.273
5,GAATTATA,0.237
6,ATTATGTC,0.198
7,ATTATGCG,0.297
8,ACGAAAAA,0.0676
9,AAATTTCA,0.0121
10,GCGCGTAA,0.23
11,ACTAAGTG,-0.00977
12,AGATAGGC,-0.0411
13,ATTGCAGG,0.073
14,GGACCAAC,-0.182
15,ATACGTAG,0.0583
16,CATCTCAA,0.108
17,ACTTTATA,0.259
18,AACAACAT,0.191
19,GTTGGCTA,0.12
20,GACATAAC,0.22
21,CGAATTTA,0.136
22,CTGTATGC,-0.0877
23,AAGTAAAG,0.103
24,ATACTTCG,-0.0772
25,ACAAATAA,0.225

row,Sequence,PBM E-score
1,AGAATTTC,-0.00706
2,ATACCTAT,0.124
3,GTTACCAA,0.221
4,ATTATCGC,0.304
5,ACAAGTAA,0.0548
6,ACTAAATC,0.198
7,AGGTGCCG,-0.101
8,AATAATCC,0.109
9,ATATTATC,0.149
10,AGTTTATA,0.205
11,ATATTATA,0.186
12,ATTAAAAG,0.0983
13,CTCTATAA,0.0647
14,ATAATTAA,0.259
15,CCAGGTCC,-0.307
16,AAGTAATA,0.158
17,ACCAGGTC,-0.0571
18,AAAGGGCG,-0.0936
19,AAATCACC,0.235
20,ATATTCTC,0.295
21,CACGGATG,-0.164
22,CGAATTTC,0.298
23,ATATGATA,0.264
24,CATTTGAC,0.0765
25,GAAATATA,0.248

row,Sequence,PBM E-score
1,ATTGGTAA,0.304
2,ACATGTAA,0.184
3,CCGCATGC,-0.00346
4,TCGTCGAA,0.0355
5,AGTCGCAC,-0.233
6,CGTAATAC,0.318
7,AATCGCGT,0.156
8,CATATTGA,0.0743
9,TCAGCGCA,-0.216
10,TATAACAA,0.265
11,GTACATTA,0.0635
12,ATATAATA,0.299
13,CTCGTCGA,-0.0244
14,AGTCGACC,-0.0691
15,ATCTATAA,0.0384
16,ATCATTAA,0.207
17,GAATAATA,0.292
18,CTCGGTAA,0.053
19,CGTGGCTC,-0.321
20,TCGTAGAA,-0.0144
21,CGGTTACC,-0.159
22,AGATAGCA,0.0137
23,AGAAATGA,0.0784
24,ATGACAAG,-0.0324
25,AATATTCG,0.223

row,Sequence,PBM E-score
1,GATACACC,0.161
2,CGTGTGTA,0.172
3,ACATAAGA,0.185
4,AACGTAAT,0.353
5,TATTAGAA,0.287
6,ATATAAGA,0.346
7,GCTCCAGC,-0.037
8,AAATTATT,0.275
9,GGGGGACC,-0.358
10,GTTTATAA,0.224
11,AATTACCC,0.107
12,AAACATAG,-0.0382
13,AAGTTATG,0.256
14,GGTGCGGA,-0.0917
15,GGGCTGCA,-0.195
16,ATATATTG,0.0595
17,AATCGACT,-0.0232
18,AAAAATAG,0.225
19,GTATTAAA,0.141
20,ATTGGGGC,-0.0386
21,AAATATAA,0.275
22,AGAATTTA,0.276
23,ACGTCAGC,0.0264
24,ATACCTAC,-0.0217
25,TTCAAAAA,0.0865

row,Sequence,PBM E-score
1,ATAAAAAA,0.187
2,ATTCTTCA,0.0724
3,GTATTCAC,0.113
4,GCTCGCGA,0.109
5,ACCCATCT,0.0208
6,AGCTGAAA,-0.101
7,AGTATAAT,0.293
8,AAAATAGC,-0.0905
9,CACAGTAA,0.265
10,GAAATATC,0.0879
11,AGATTAAT,0.194
12,AAGCATTA,0.106
13,CTAAGTAC,0.016
14,ACTAATAG,0.244
15,GCGTTAGA,0.0241
16,CTATAATA,0.0592
17,AAAAATTG,0.0568
18,CTAACACA,0.146
19,ATAAAAAG,0.261
20,TAAAACAA,0.0703
21,CAAGTTGG,0.106
22,GAAGCCTC,-0.198
23,CCTGTTCC,-0.0284
24,ATTCAGAA,0.0683
25,ATCGATGC,0.133

row,Sequence,PBM E-score
1,CGATATTA,0.358
2,CGTTTCCA,0.105
3,CATTACGA,0.149
4,ACAACTGC,0.0481
5,AAAACTAG,0.021
6,ACACCCTG,-0.133
7,GTAATTTA,0.238
8,TATTTCAA,0.235
9,ACCCTTCT,-0.142
10,GAATCAAA,0.0372
11,GATAATAA,0.113
12,CTTAAATA,0.092
13,CCAGTGGC,-0.168
14,AGGTTCTG,-0.122
15,AATTTACT,0.271
16,TATTACCA,0.196
17,AATCATGA,0.275
18,CAACGGTA,-0.108
19,AAAATTTA,0.0414
20,CATTTTAC,0.332
21,GCCAATCA,-0.169
22,ACAGAGGT,-0.0174
23,AGTAATTA,0.307
24,AGCGATTA,0.00413
25,AATATGAG,0.0655

row,Sequence,PBM E-score
1,AATTACCA,0.256
2,AATAGCGA,0.24
3,ATGTGCAA,0.059
4,AAAACTAA,0.298
5,CATTAGCA,0.0386
6,ATACATAC,0.0937
7,CTGTATTC,0.128
8,ATGTTGCA,0.0661
9,ATAATAGG,0.157
10,ATGACAAC,0.189
11,AAGAATAT,0.0717
12,AATGGTCA,0.26
13,AACCTAAA,0.142
14,AAGGTTCC,-0.0546
15,GATTTCCA,0.0257
16,TAGCAAGA,0.0496
17,AAATTCGT,0.312
18,ACGAACCA,0.266
19,ACATAATA,0.353
20,TGTATTAA,0.126
21,ACACTGAT,0.0678
22,AATTATGA,0.278
23,AAATGGAA,0.0788
24,ATTAAAAA,0.285
25,ATAAAGTC,0.133
